The panel holds about 83,000 compounds, 20% with a hit somewhere; the sample as a whole holds those more often.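 Method: cells in 96-well plates; compound added at one concentration; 48 h incubation; percent growth measured; values under 10 scored active.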 Activity calls are given as the source filed them.
Legend:
Test in all cases: NCI-60 one-dose screen, 48 h (100 = growth as untreated, 0 = no growth, -100 = all killed)
Settings in all cases: 10 µM unless noted
NCI-H23 lung = tested on: NCI-H23 lung
NCI-H226 lung = tested on: NCI-H226 lung
NCI-H322M lung = tested on: NCI-H322M lung
HOP-62 NSCLC = tested on: HOP-62 NSCLC
NCI-H460 lung = tested on: NCI-H460 lung
HOP-92 NSCLC = tested on: HOP-92 NSCLC
NCI-H522 lung = tested on: NCI-H522 lung
A549/ATCC NSCLC = tested on: A549/ATCC NSCLC
786-0 renal = tested on: 786-0 renal
DU-145 prostate = tested on: DU-145 prostate
K-562 leukemia = tested on: K-562 leukemia
MALME-3M melanoma = tested on: MALME-3M melanoma
MDA-MB-231 breast = tested on: MDA-MB-231 breast
RXF 393 renal = tested on: RXF 393 renal
SF-268 CNS = tested on: SF-268 CNS
SF-295 CNS = tested on: SF-295 CNS
SF-539 CNS = tested on: SF-539 CNS
UACC-257 melanoma = tested on: UACC-257 melanoma
M14 melanoma = tested on: M14 melanoma

Measured: growth

COc1ccc(/C(C)=N/NS(=O)(=O)c2ccc(C)cc2)cc1OC
inactive: NCI-H23 lung 105% | NCI-H226 lung 106% | NCI-H322M lung 120% | HOP-62 NSCLC 117% | NCI-H460 lung 97.8% | HOP-92 NSCLC 69% | NCI-H522 lung 117% | A549/ATCC NSCLC 102% | 786-0 renal 102% | DU-145 prostate 118% | K-562 leukemia 111% | MALME-3M melanoma 121% | MDA-MB-231 breast 113% | RXF 393 renal 115% | SF-268 CNS 106% | SF-295 CNS 98.9% | SF-539 CNS 103% | UACC-257 melanoma 104% | M14 melanoma 117%

C=C1c2c(C)nn(-c3ccc(NC(C)=O)cc3)c2N(C)C23CC1C1(C)c4c(C)nn(-c5ccc(NC(C)=O)cc5)c4N(C)C(C)(CC12)C3 (configuration not stated)
inactive: NCI-H23 lung 58.2% | NCI-H226 lung 47.2% | NCI-H322M lung 61.2% | HOP-62 NSCLC 55.9% | HOP-92 NSCLC 65% | NCI-H522 lung 42.9% | A549/ATCC NSCLC 26.3% | 786-0 renal 43.5% | DU-145 prostate 46.8% | K-562 leukemia 14.9% | MALME-3M melanoma 71.1% | MDA-MB-231 breast 48.4% | RXF 393 renal 29.9% | SF-268 CNS 43.8% | SF-295 CNS 35.6% | SF-539 CNS 63.1% | UACC-257 melanoma 38.4% | M14 melanoma 19.6%
active: NCI-H460 lung 8.58%

Cc1cc(-c2ccccc2)cc(SC#N)[n+]1[O-]
inactive: NCI-H23 lung 55.9% | NCI-H226 lung 69.4% | NCI-H322M lung 50.5% | HOP-62 NSCLC 40.2% | NCI-H460 lung 19% | HOP-92 NSCLC 82.2% | NCI-H522 lung 39.2% | A549/ATCC NSCLC 33.7% | 786-0 renal 41.1% | DU-145 prostate 46.6% | K-562 leukemia 16% | MALME-3M melanoma 59.3% | MDA-MB-231 breast 52.7% | RXF 393 renal 49.6% | SF-268 CNS 43.3% | SF-295 CNS 23.2% | SF-539 CNS 43.5% | UACC-257 melanoma 59.2% | M14 melanoma 19.3%

C=CCOc1cccc(/C=C2\SC(=Nc3ccc(O)cc3)NC2=O)c1
active: NCI-H226 lung -9.25% | NCI-H460 lung 2.23% | NCI-H522 lung -10.9% | DU-145 prostate 5.29% | K-562 leukemia 5.21% | MDA-MB-231 breast -12.1% | RXF 393 renal -12.8% | SF-295 CNS 7.15% | SF-539 CNS -38.1% | M14 melanoma 9.92%
inactive: NCI-H23 lung 40.2% | NCI-H322M lung 53.5% | HOP-62 NSCLC 25.6% | HOP-92 NSCLC 30.8% | A549/ATCC NSCLC 18.6% | 786-0 renal 11.2% | MALME-3M melanoma 58.3% | SF-268 CNS 19.3% | UACC-257 melanoma 68.4%

C=C(C)[C@@H]1CC[C@]2(CN)CC[C@]3(C)[C@H](CC[C@@H]4[C@@]5(C)CCC(N)[C@@](C)(CO)[C@@H]5CC[C@]43C)[C@@H]12 (some centres not stated)
inactive: NCI-H23 lung 53% | NCI-H226 lung 89.6% | NCI-H322M lung 34.4% | HOP-92 NSCLC 51.7% | RXF 393 renal 58.4% | SF-295 CNS 87.8%
active: HOP-62 NSCLC -89.2% | NCI-H460 lung -75.7% | NCI-H522 lung -77.5% | A549/ATCC NSCLC -82.3% | 786-0 renal -92.9% | DU-145 prostate -38.1% | K-562 leukemia -69.8% | MALME-3M melanoma -85.9% | MDA-MB-231 breast -80.9% | SF-268 CNS -79.5% | SF-539 CNS -72.6% | UACC-257 melanoma -88.7% | M14 melanoma -81.8%

CCNCCNc1cc(-c2ccc(Cl)cc2)c(C#N)c2nc3ccccc3n12
active: NCI-H322M lung 2.72% | HOP-62 NSCLC 1.55% | NCI-H460 lung -55.1% | NCI-H522 lung -41.7% | A549/ATCC NSCLC 6.12% | 786-0 renal -57.9% | K-562 leukemia -48.1% | MALME-3M melanoma -80.2% | MDA-MB-231 breast -57.4% | RXF 393 renal -82.9% | SF-268 CNS -12.6% | SF-295 CNS -77.6% | SF-539 CNS -91.4% | UACC-257 melanoma -79.4% | M14 melanoma -70.7%
inactive: NCI-H23 lung 44.7% | NCI-H226 lung 56% | HOP-92 NSCLC 53.9% | DU-145 prostate 26.4%

CCNCCNc1cc(-c2ccc(F)cc2)c(C#N)c2nc3ccccc3n12
active: NCI-H460 lung 3.07% | K-562 leukemia -19.1% | MALME-3M melanoma -60.1% | SF-539 CNS -88.4% | UACC-257 melanoma -76.8% | M14 melanoma -64.1%
inactive: NCI-H23 lung 77.8% | NCI-H226 lung 93.1% | NCI-H322M lung 66.3% | HOP-62 NSCLC 75.6% | HOP-92 NSCLC 52.1% | NCI-H522 lung 64.3% | A549/ATCC NSCLC 46% | 786-0 renal 57.9% | DU-145 prostate 46.4% | MDA-MB-231 breast 17.9% | RXF 393 renal 29.7% | SF-268 CNS 53.8% | SF-295 CNS 38.5%

CC(C)n1nc(C#Cc2cccc3cc(-c4cccc(C(F)(F)F)c4)ncc23)c2c(N)ncnc21
active: K-562 leukemia 2.23%
inactive: NCI-H23 lung 78.6% | NCI-H226 lung 48.2% | NCI-H322M lung 94.8% | HOP-62 NSCLC 59.7% | NCI-H460 lung 48.9% | HOP-92 NSCLC 78% | NCI-H522 lung 43.7% | A549/ATCC NSCLC 44.4% | 786-0 renal 89% | DU-145 prostate 89.4% | MALME-3M melanoma 93.1% | MDA-MB-231 breast 59.8% | RXF 393 renal 81.7% | SF-268 CNS 76% | SF-295 CNS 91% | SF-539 CNS 54.4% | UACC-257 melanoma 82.7% | M14 melanoma 56.2%

Source: PubChem BioAssay (NCI)
